ATXN viability = reduces viability in counter-screen for ATXN expression inhibitors; Potency, µM (highest dose often 56.7 µM), usual class: cytotoxic; S2 cells (HEK-293 line with an ATXN2-luciferase reporter) viability, CellTiter-Fluor protease fluorescence, 24 h; AID 651635; 0.49% of 400,000 active; further: nearly all actives have a fitted effect of over 40% in size
TGFb SMAD3 inh = TGF-b pathway inhibition | HepG2 CAGA-GFP TGF-b/SMAD3 reporter, GFP fluorescence, 18 h; TGF-beta stimulated, 500 pg/mL final | Potency, µM (titrated, usually from 46.1 µM), for the others: at the highest dose activity, negative = inhibition, actives largely listed as inhibitors | 1.2% of 410,000 active; further: on the % scale 0 is the no-effect control and ±100 the full control effect; nearly all actives have a fitted effect of over 65% in size
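GFP signal (ex488/em500-530) from TGF-beta-stimulated HEPG2 CAGA-GFP cells, 500 pg/mL final, 18 h at 37 degrees C in DMEM plus 1% FBS, normalized to unstimulated and DMSO-stimulated controls.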
HepG2 viability = counter-screen for TGF-b inhibitors: cytotoxicity in HepG2 cells. Potency, µM (highest dose often 46.1 µM), for inactives: at the highest dose activity change, negative = cytotoxicity, most hits filed as cytotoxic. HepG2 CAGA-GFP viability, ATP luminescence, 18 h. 0.76% of 410,000 active. AID 588856
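CellTiter-Glo luminescence gave cytotoxicity after 18 hours at 37 degrees C. The cells were HepG2 CAGA-GFP in 1% FBS DMEM, stimulated with 500 pg/mL TGF-beta after compound addition. %Activity was normalised to no-cell wells (complete cell-killing) and DMSO (no toxicity), and curves were fitted and classified.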
ATXN2 expr inh = inhibitors of ATXN2 expression | HEK-293 ATXN2-luciferase reporter, luminescence, 24 h | Potency, µM (highest dose often 57 µM), inactives show at the top dose activity change, negative = inhibition, usual class: inhibitors | 0.72% of 360,000 active; further: on the % scale 0 is the no-effect control and ±100 the full control effect; nearly all actives have a fitted effect of over 55% in size
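ATXN2-luciferase reporter cells (luciferase flanked by upstream and downstream ATXN2 gene portions) were treated 24 h at 37 °C with compounds at up to 57 uM. SteadyGlo luminescence gave expression; GF-AFC fluorescence gave viability.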
HT1080NT lethal = kills 2HG-producing HT-1080-NT fibrosarcoma cells | HT-1080-NT fibrosarcoma viability, CellTiter-Glo ATP luminescence, 48 h | Potency, µM (doses to about 46.1 µM), for inactives: at the highest dose activity, negative = less viability, usual class: cytotoxic | 1.6% of 360,000 active;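 further: NT is the 2HG producing partner of a matched IDH1 knockdown line; 0% = DMSO-treated cells and -100% = media-only wells without cells; nearly all actives have a fitted effect of over 55% in size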
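Luminescent CellTiter-Glo readout after 48 hours of compound exposure at 37 degrees C defined viability of HT-1080-NT cells. Activity was normalized to DMSO wells and cell-free media wells; concentration-response curves were fitted and assigned curve classes.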
HT1080 IDH1KD tx = kills HT-1080 cells with IDH1 knockdown; 2% of 360,000 active; Potency, µM (highest dose often 46.1 µM), for inactives: top-dose activity, negative = toxicity, hits mostly cytotoxic; HT-1080 IDH1 knockdown viability, ATP luminescence, 48 h;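 further: 0% = DMSO wells and -100% = cell-free medium wells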
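In this qHTS, HT-1080 cells depleted of IDH1 are exposed for 48 h at 37 °C to compound titrations. Toxicity is scored from CellTiter-Glo luminescence, with DMSO as full viability and medium alone as none.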
Starred values were filed as active, the others as inactive; i = inactive; ? = inconclusive; . = no result shown; ! = not confirmed by another sample; [ ] = another dose, or the depositor's remark. The list is not random: actives were taken first. Their share in the collection is about 3.9%. The call rests on the fitted dose curve; in most records, active means well fitted curve in the direction sought with a large enough effect; inconclusive means small, poorly fitted or top-dose-only effect, or another doubt; inactive means no such curve, though single readings can be large; an effect the other way counts as inactive or inconclusive. Potency means the concentration at half of the fitted maximal effect.

SMILES	ATXN viability	TGFb SMAD3 inh	HepG2 viability	ATXN2 expr inh	HT1080NT lethal	HT1080 IDH1KD tx
NC(=O)NN=C1c2cc(S(=O)(=O)N3CCOCC3)ccc2-c2ccc(S(=O)(=O)N3CCOCC3)cc21	.	-8%	-10%	.	.	.
CCC(CO)Oc1cc(NCc2cccc(Cl)c2)c2ncn(C(C)C)c2c1 (configuration not stated)	?	20µM*	-76%	?	?	?
Cc1cccc(CCNC(=O)c2cc3c(s2)-c2c(C)cccc2OC3)c1	i	1%	-1%	1%	.	.
CC(C)N(c1ccccc1)c1ccc(NC(=O)[C@@H]2O[C@H](CO)[C@H](O)[C@H](O)[C@H]2O)cc1	i	0%	6%	-7%	23%	6%
CCOc1ccc(S(=O)(=O)Nc2ccc3c(c2)c(C(C)=O)c(C)n3S(=O)(=O)c2ccc(OCC)cc2)cc1	.	11µM*	-12%	.	.	.
CCOC(=O)C1(CCCc2ccccc2)CCN(Cc2cnc(C)s2)CC1	?	-4%	-19%	?	18µM*	?
Cc1[nH]ccc2cc3nc4ccccc4c3cc12	.	?	-74%	.	15µM*	?
COc1ccc(N/N=C(\C#N)C(N)=O)cc1	i	-15%	10%	26%[11.3 µM]	-24%	-6%
CCCS(=O)(=O)Nc1cc(-c2cn3cccc(C)c3n2)ccc1C	i	-14%	-10%	37%	.	.
Cc1nc([N+](=O)[O-])c(C(=O)OCc2ccccc2Br)n1C	i	0%	-9%	-7%	-10%	-3%
Cc1cc(O)c2c(O)c3c(O)cccc3cc2c1	i	.	.	-2%	.	.
CCCCCc1cc(O)c2c(C)cc(=O)oc2c1	?	-27%	-51%	?	-29%	?
CC(C)(C)C(=O)Nc1ccc(C(=O)OC2CCCCC2)cc1	i	0%	-30%	63%	13µM*	?
CC1(C)CC(=O)C2=C(C1)OC(N)=C(C#N)C21C(=O)N2CCCc3cccc1c32 (configuration not stated)	i	-2%	-12%	-2%	12%	0%
Cc1ccc(O)c(Nc2nc(-c3ccccc3)nc3ccccc23)c1	i	12%	0%	-2%	-5%	-5%
O=C(CCl)c1ccc2c(c1)CCCC2	.	4%	-28%	.	.	.
COc1cc2nc(N3CCCN(C)CC3)nc(NC3CCN(C)C3)c2cc1OC (configuration not stated)	.	?	-9%	.	.	.
O=C(NC1CCC(n2cc(C(=O)NC3CC3)nn2)CC1)C(=O)c1ccccc1 (configuration not stated)	i	.	.	.	.	.
Cc1cccc2c(C(=O)N3CCN(C(=O)c4ccco4)CC3)cc(-c3cccc(Br)c3)nc12	?	?	16%	?	?	18µM*
CC(C)(C)OC(=O)N/N=C\c1ccc([N+](=O)[O-])s1	i	-20%	-13%	-10%	-18%	-20%
O=C(NC1CCCC1)C(c1ccncc1)N(Cc1ccccc1)C(=O)c1ccc(-c2ccccc2)[nH]1 (configuration not stated)	i	?	-7%	-6%	?	?
COc1ccc2cc3cc(C(=O)NCCN4CCN(c5ccccc5F)CC4)oc3nc2c1	?	-8%	-7%	?	10%	4%
O=C(c1ccco1)N(Cc1cc2cc3c(cc2nc1N1CCOCC1)CCC3)CC1CCCO1 (configuration not stated)	i	.	.	.	.	.
CCC1CN(C(=O)N2CCC(C(=O)NCc3cccc(F)c3)CC2)c2cc(C)ccc2O1 (configuration not stated)	.	?	-23%	.	.	.
COc1ccc(-c2nc(N)ncc2-c2ccc(OC)c(OC)c2)c(O)c1	i	0%	-22%	-13%	?	?
SMILES	ATXN viability	TGFb SMAD3 inh	HepG2 viability	ATXN2 expr inh	HT1080NT lethal	HT1080 IDH1KD tx
CCCCc1ccc(NS(=O)(=O)c2cc3c4c(c2)CC(=O)N4CCC3)cc1	i	?	-60%	?	.	.
CCOC(=O)c1cc([N+](=O)[O-])c([N+](=O)[O-])cc1NC(C)=O	i	-8%	-30%	6%	7.3µM*	?
COc1cc(OC)cc(C(=O)NCc2ccc(-n3cccc3)cc2)c1	i	-6%	-4%	5%	-19%	?
Cc1ccc(NC2=CC(=O)CC(c3ccc(Cl)cc3)C2)cc1 (configuration not stated)	i	0%	13%	-21%	-5%	-5%
Cc1cc(C)c2c(c1)/C(=N/Nc1ccc(S(N)(=O)=O)cc1[N+](=O)[O-])CCC2	i	-14%	-13%	.	-8%	-5%
Cc1ccc(O)c(-c2cc(-c3ccccc3F)[nH]n2)c1	?	?	-62%	39%	23µM*	21µM*
CCCCNc1c(-c2cccc(-c3cc(C(C)=O)cs3)c2)nc2cc(C)ccn12	11µM*	?	-27%	22µM*	?	-53%
CCOC(=O)c1c(C(F)(F)F)cc(-c2ccc(F)cc2)nc1C	i	?	-36%	4%	10%	12%
Cc1ccc2c(c1C)NC(=O)C21N2CCCC2C(C(=O)c2ccc3ccccc3c2)C12C(=O)Nc1ccccc12 (configuration not stated)	i	16µM*	-39%	.	0%	-17%
C[C@H](CO)N1C[C@H](C)[C@@H](CN(C)Cc2ccccc2)Oc2c(NC(=O)C3CCCCC3)cccc2C1=O	20µM*	?	-10%	?	-20%	-19%
COC(=O)C1=CN(c2ccc(N3CCOCC3)cc2)C(N)=C(C#N)C1c1ccccc1 (configuration not stated)	.	.	.	.	-14%	-10%
CCOC(=O)c1sc(NC(=O)c2ccc(OC)cc2)nc1C	i	-18%	-19%	5%	15%	21%
Cc1ccccc1OCCNc1cc(N2CCN(CCO)CC2)ccc1[N+](=O)[O-]	?	-9%	-35%	-20%	?	15µM*
Cc1ccc(S(=O)(=O)Nc2ccccc2N2CCOCC2)cc1	i	-13%	0%	-19%	21µM*	18µM*
O=C(NCc1ccncc1)c1cccc(S(=O)(=O)NCc2ccccc2)c1	i	-3%	4%	-9%	1%	7%
O=C(Nc1cc(Cl)cc(Cl)c1)N1CCCN(Cc2ccccc2)CC1	i	-11%	-39%	-7%	21µM*	?
CCOc1ccc(NC2SC(=O)N(Cc3ccccc3)C2=O)cc1 (configuration not stated)	.	-9%	6%	.	.	.
COC(=O)C1=C(C)NC(C)=C(C(=O)OCCN2CCN(C(c3ccccc3)c3ccccc3)CC2)C1c1cccc([N+](=O)[O-])c1 (configuration not stated)	?	.	.	14µM*	.	.
COc1cccc(/C=N/NC(=O)C(=O)Nc2ccccc2OC(F)(F)C(F)F)c1O	?	-10%	-2%	10µM*	?	?
Cc1ccc(NC(=O)c2cc(-c3cccs3)nc3ccccc23)nc1	i	-24%	4%	-31%	?	21µM*
O=C(Cn1cc(C(=O)c2ccco2)c2ccccc21)Nc1ccccc1F	i	10%	-11%	-15%	-20%	0%
CCOC(=O)c1c(C)n(-c2ccc(C)cc2)c2ccc(OCC(O)CNCCCO)cc12 (configuration not stated)	?	?	-80%	?	?	23µM*

Bioassay records as filed in PubChem BioAssay.
